In PubChem BioAssay one finds growth inhibition, inhibition and outcome data, which are given here for 20 compounds.

The structures appear in SMILES notation. Values without a mark were called inactive. For some of these results: Results with a measured potency or affinity are listed apart. Activity calls are given as the source filed them. Unless noted, the rule behind the calls is not given here.

Test [1] can be described thus: antimalarial activity against Dd2 strain (AID 2302;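 active = growth inhibition above 50% at the single 2 µM test dose, taken to imply half-maximal potency below 2 µM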;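 note: 0% = DMSO untreated growth and 100% = chloroquine plus artemisinin killed control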). Conditions: P. falciparum Dd2 in RBCs, LDH growth readout, 72 h; at 2 µM; active compounds read high.
A short description of test [2]: HepG2 cytotoxicity, primary screen, cytotoxicity control for P. falciparum antimalarial project, cell-based, ATP luminescence (AID 2303;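 active = inhibition above 50%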;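 note: 0% = DMSO wells and 100% = digitonin-killed cells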). Conditions: HepG2 viability, 24-48 h, at 10 µM, active compounds read high.
Test [3] deals with L-lactate dehydrogenase (Plasmodium falciparum (isolate CDC / Honduras)) (UniProt Q27743). In words: PfLDH activity inhibition – cell lysate, 3D7 strain, counter-screen for P. falciparum growth inhibition project (AID 2304).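 Note: 0% = vehicle and 100% = reference inhibitor.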 Conditions: P. falciparum 3D7 crude extract, LDH APAD/NBT absorbance; at 2 µM; active compounds read high.
A short description of test [4]: inhibition of 3D7 malaria parasite growth – strain 3D7 (AID 2306).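 Note: 0% = DMSO wells and 100% = chloroquine plus artemisinin control wells.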 Conditions: P. falciparum 3D7 erythrocytic growth, LDH absorbance, 72 h; at 2 µM; active compounds read high.
Test [5] deals with Calcium-dependent protein kinase 1 (Plasmodium falciparum (isolate 3D7)) (UniProt P62344). Kind of test: PfCDPK1 kinase inhibitors, biochemical, TCAMS library (AID 1159585; cut-off not given, nearly all actives have IC50 up to about 0.98 µM;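 note: inhibitors leave more ATP so luminescence rises with inhibition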). Conditions: recombinant PfCDPK1, Kinase-Glo ATP depletion luminescence. In general terms: In Kinase-Glo more light means more ATP remaining.
In test [6] the target is Plasmodium falciparum protein kinase 6 (PK6, PF3D7_1337100) (UniProt Q8IDW1). Kind of test: PfPK6 kinase inhibitors, biochemical, TCAMS library (AID 1159586). Conditions: recombinant PfPK6, Kinase-Glo ATP depletion luminescence.
Test [7] deals with Protein kinase 7 (PK7), Plasmodium falciparum 3D7 (PF3D7_0213400) (UniProt Q7YTF7). Kind of test: inhibition of Plasmodium PK7 catalytic activity – biochemical, TCAMS antimalarial set, Kinase-Glo luminescence (AID 1159587). Conditions: recombinant PfPK7, Kinase-Glo ATP depletion luminescence.
Test [8] addresses Calcium-dependent protein kinase 4 (Plasmodium falciparum (isolate 3D7)) (UniProt Q8IBS5). Kind of test: PfCDPK4 kinase inhibitors, biochemical, TCAMS library (AID 1159588; cut-off not given, nearly all actives have IC50 up to about 0.91 µM). Conditions: recombinant PfCDPK4, Kinase-Glo ATP depletion luminescence.

Sequence of Calcium-dependent protein kinase 4 (Plasmodium falciparum (isolate 3D7)) (Q8IBS5 whole entry, looked up): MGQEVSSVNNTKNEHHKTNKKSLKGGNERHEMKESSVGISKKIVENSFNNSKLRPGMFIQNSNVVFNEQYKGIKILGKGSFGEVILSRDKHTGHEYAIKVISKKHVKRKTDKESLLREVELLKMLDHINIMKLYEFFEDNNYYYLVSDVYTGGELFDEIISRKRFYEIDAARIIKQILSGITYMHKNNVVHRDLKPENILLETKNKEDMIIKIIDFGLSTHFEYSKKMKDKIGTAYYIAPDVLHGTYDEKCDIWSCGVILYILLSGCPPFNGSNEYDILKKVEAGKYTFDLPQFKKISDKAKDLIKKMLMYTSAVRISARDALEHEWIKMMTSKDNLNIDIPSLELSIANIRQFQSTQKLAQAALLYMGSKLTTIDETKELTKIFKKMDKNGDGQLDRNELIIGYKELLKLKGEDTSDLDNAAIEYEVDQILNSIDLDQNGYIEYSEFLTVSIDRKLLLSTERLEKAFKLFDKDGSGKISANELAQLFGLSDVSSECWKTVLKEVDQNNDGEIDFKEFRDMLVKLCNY
Sequence of Protein kinase 7 (PK7), Plasmodium falciparum 3D7 (PF3D7_0213400) (Q7YTF7 1-343): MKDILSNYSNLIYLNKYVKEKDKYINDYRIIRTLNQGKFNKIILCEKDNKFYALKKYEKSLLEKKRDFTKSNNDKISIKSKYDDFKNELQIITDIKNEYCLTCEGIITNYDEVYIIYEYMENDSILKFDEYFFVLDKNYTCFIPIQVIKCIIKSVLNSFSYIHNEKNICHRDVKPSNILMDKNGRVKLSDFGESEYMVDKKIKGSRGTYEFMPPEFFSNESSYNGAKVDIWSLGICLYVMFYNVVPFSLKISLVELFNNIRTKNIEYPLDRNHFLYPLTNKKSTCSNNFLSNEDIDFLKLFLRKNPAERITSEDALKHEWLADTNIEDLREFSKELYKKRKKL
Sequence of Plasmodium falciparum protein kinase 6 (PK6, PF3D7_1337100) (Q8IDW1 1-305): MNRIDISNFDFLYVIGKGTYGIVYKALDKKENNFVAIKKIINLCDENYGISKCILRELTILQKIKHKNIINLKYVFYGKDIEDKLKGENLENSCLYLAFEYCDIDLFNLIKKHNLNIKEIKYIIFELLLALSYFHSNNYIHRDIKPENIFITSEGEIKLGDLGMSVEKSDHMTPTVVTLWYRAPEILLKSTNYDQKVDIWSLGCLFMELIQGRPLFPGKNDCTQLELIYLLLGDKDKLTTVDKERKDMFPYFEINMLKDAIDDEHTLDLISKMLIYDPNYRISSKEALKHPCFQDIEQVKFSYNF
Sequence of Calcium-dependent protein kinase 1 (Plasmodium falciparum (isolate 3D7)) (P62344 whole entry, looked up): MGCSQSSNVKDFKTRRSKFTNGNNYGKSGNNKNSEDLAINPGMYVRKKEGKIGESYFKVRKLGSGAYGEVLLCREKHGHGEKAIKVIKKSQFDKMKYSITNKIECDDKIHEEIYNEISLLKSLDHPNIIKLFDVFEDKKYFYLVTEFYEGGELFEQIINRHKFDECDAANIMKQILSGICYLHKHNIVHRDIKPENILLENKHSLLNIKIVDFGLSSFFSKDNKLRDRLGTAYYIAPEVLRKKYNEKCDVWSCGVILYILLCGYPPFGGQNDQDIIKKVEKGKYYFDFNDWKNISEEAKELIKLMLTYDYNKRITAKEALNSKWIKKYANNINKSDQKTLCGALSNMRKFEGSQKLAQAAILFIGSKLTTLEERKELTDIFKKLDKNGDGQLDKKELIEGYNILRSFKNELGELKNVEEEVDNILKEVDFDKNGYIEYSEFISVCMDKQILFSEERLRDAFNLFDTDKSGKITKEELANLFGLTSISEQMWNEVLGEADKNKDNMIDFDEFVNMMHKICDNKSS
Sequence of L-lactate dehydrogenase (Plasmodium falciparum (isolate CDC / Honduras)) (Q27743 whole entry, looked up): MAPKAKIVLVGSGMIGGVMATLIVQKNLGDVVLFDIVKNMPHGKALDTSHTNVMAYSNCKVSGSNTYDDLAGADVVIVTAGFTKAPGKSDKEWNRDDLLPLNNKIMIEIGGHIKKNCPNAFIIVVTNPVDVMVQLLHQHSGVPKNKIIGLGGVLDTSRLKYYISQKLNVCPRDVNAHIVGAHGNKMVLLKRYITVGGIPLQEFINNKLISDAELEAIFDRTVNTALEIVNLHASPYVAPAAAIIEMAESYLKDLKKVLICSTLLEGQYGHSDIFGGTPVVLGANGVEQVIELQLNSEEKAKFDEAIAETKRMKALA

A word on the inhibition: it is the drop in the measured response relative to a control, in per cent. Consider `CCCc1cccc(OC)c1OCCCON1C(N)=NC(N)=NC1(C)C`, for which the growth inhibition is 97% (active) in test [1] and 94% (active) in test [4]. In addition, the inhibition was 65% (active) in test [2] and 5% in test [3]. Further, the outcome in test [5], in test [6], in test [7] and in test [8] was inactive.

As to `c1cc(CN2CCN(CCN3CCOCC3)CC2)cc(-c2ccc(-c3nc4ccccc4[nH]3)cc2)c1`, the growth inhibition in test [1] and in test [4] was 100% (active) each time. Also, the inhibition in test [2] was 23%; in test [3], -8%. Besides, the outcome in test [5], in test [6], in test [7] and in test [8] was inactive.

With `Cc1c(CNCCCNc2cc(=O)c3ccccc3[nH]2)sc(C(F)F)c1Br`, the growth inhibition was 29% in test [1] and 98% (active) in test [4]. Further, the values for the inhibition in test [2] and in test [3] were 0% and 5%, respectively. The outcome in test [5], in test [6], in test [7] and in test [8] was inactive.

Consider `COc1cccc2cc(C(=O)N[C@@H](CC(C)C)C(=O)N[C@H](/C=N/NC(=O)OC(C)(C)C)Cc3ccccc3)oc12`, for which the growth inhibition was 88% (active) in test [1] and 99% (active) in test [4]. Moreover, the figures for the inhibition in test [2] and in test [3] were 11% and 0%, respectively. For the same compound, the result in test [5], in test [6], in test [7] and in test [8] was inactive.

For `COc1ccccc1N(C)CCNc1cc(C)nc(Nc2ccccc2)n1`, the growth inhibition in test [1] is 13%; in test [4] it was 96% (active). Further, the inhibition in test [2] is 10%; in test [3] it was -1%. In addition, the result in test [5], in test [6], in test [7] and in test [8] was inactive.

For `COc1cc(OCCCCCCON2C(N)=NC(N)=NC2(C)C)cc(OC)c1OC`, the values for the growth inhibition in test [1] and in test [4] were 93% (active) and 94% (active), respectively. The inhibition in test [2] was 41%; in test [3] it was -5%. Also, the result in test [5], in test [6], in test [7] and in test [8] was inactive.

On to `O=C(Nc1cccc([N+](=O)[O-])c1)Nc1ccc(Cl)c(C(F)(F)F)c1`, for which the growth inhibition in test [1] is 87% (active); in test [4], 96% (active). Also, the inhibition in test [2] was 15%; in test [3] it was 6%. In addition, the result in test [5], in test [6], in test [7] and in test [8] was inactive.

As for `Nc1nonc1-c1nc2c(-c3cccc(Cl)c3)nccc2n1CCCNC(=O)Cc1ccc(Cl)cc1`, the growth inhibition was 92% (active) in test [1] and 94% (active) in test [4]. In addition, the inhibition was -4% in test [2] and -2% in test [3]. Besides, the result in test [5], in test [6], in test [7] and in test [8] was inactive.

In the case of `COc1ccc2nccc([C@@H](O)CN3CCC(NC(=O)c4cc5c(F)cc(F)cc5[nH]4)CC3)c2n1`, the growth inhibition in test [1] is 74% (active); in test [4], 101% (active). The inhibition in test [2] is 32%; in test [3], -3%. Also, the result in test [5], in test [6], in test [7] and in test [8] was inactive.

As for `CC1(C)[C@H]2CC[C@@H](CNc3nc(NCC(=O)Nc4ccc5ccccc5c4)nc(N4CCC(N5CCCC5)CC4)n3)[C@@H]1C2`, the growth inhibition in test [1] is 20%; in test [4], 93% (active). The inhibition in test [2] is 6%; in test [3] it was -5%. Moreover, the result in test [5], in test [6], in test [7] and in test [8] was inactive.

For the compound `CCCCN(CCCC)Cc1cc2ccccc2cc1O`, the growth inhibition in test [1] is 98% (active); in test [4] it was 100% (active). In addition, the inhibition in test [2] is 9%; in test [3] it was -6%. The result in test [5], in test [6], in test [7] and in test [8] was inactive.

For the compound `CN(C(=O)/C=C/c1cc(C(F)(F)F)ccc1F)C1CCN(CCCCCNC(=O)/C=C/c2ccc(Cl)c(Cl)c2)CC1`, the growth inhibition in test [1] was 68% (active); in test [4], 101% (active). Further, the inhibition in test [2] was 71% (active); in test [3], 3%. For the same compound, the result in test [5], in test [6], in test [7] and in test [8] was inactive.

Take `CCCc1cc(N2CCC(N(CC)CC)C2)nc(Nc2ccc(OC)cc2)n1` (stereo not given): the growth inhibition in test [1] was 4%; in test [4], 90% (active). Besides, the inhibition in test [2] was 9%; in test [3], 4%. Moreover, the result in test [5], in test [6], in test [7] and in test [8] was inactive.

With `c1ccc(CNCc2ccc(-c3ccc(-c4nc5ccccc5[nH]4)cc3)cc2)cc1`, the values for the growth inhibition in test [1] and in test [4] were 93% (active) and 101% (active), respectively. In addition, the inhibition was 32% in test [2] and 1% in test [3]. Moreover, the outcome in test [5], in test [6], in test [7] and in test [8] was inactive.

Consider `O=S(=O)(c1ccc(OCc2ccc(Cl)cc2)cc1)c1cc2c(cc1O)CCN(C1CCC1)CC2`, for which the growth inhibition in test [1] was 63% (active); in test [4], 99% (active). The inhibition in test [2] was 11%; in test [3], 3%. In addition, the result in test [5], in test [6], in test [7] and in test [8] was inactive.

Take `O=C(NC12CC3CC(CC(C3)C1)C2)C(=O)c1c[nH]c2ccccc12`: the growth inhibition is 2% in test [1] and 97% (active) in test [4]. Besides, the values for the inhibition in test [2] and in test [3] were 16% and 3%, respectively. Also, the result in test [5], in test [6], in test [7] and in test [8] was inactive.

Regarding `Oc1ccc(Nc2nc(NCC3CCCO3)c3ccccc3n2)cc1` (stereo not given), the growth inhibition is 57% (active) in test [1] and 103% (active) in test [4]. Further, the results for the inhibition in test [2] and in test [3] were 7% and 4%, respectively. The result in test [5], in test [6], in test [7] and in test [8] was inactive.

`CC(C)CC(NC(=O)c1ccc(F)cc1)C(=O)N[C@H](/C=N/N1CCNC1=O)CC(C)C` (stereo not given in full): the growth inhibition in test [1] was 84% (active); in test [4] it was 89% (active). In addition, the values for the inhibition in test [2] and in test [3] were -5% and -4%, respectively. Moreover, the outcome in test [5], in test [6], in test [7] and in test [8] was inactive.

Consider `Cc1cccc2[nH]c(-c3cccc(-c4ccc(CNCCCN5CCCC5=O)cc4)c3)nc12`, for which the growth inhibition in test [1] is 38%; in test [4], 101% (active). Moreover, the inhibition was 5% in test [2] and 2% in test [3]. Moreover, the result in test [5], in test [6], in test [7] and in test [8] was inactive.

As to `O=C(Nc1ccc(-c2nc3ccccc3[nH]2)cc1)c1ccc(Cl)s1`, the growth inhibition was 34% in test [1] and 99% (active) in test [4]. Besides, the inhibition is 16% in test [2] and 4% in test [3]. The outcome in test [5], in test [6], in test [7] and in test [8] was inactive.
